{"source": "the supplement of paper PMC12339681", "note": "Where a name gives a salt, the structure may show the parent alone.", "data": [{"test_system": "PBMC-derived induced microglia-like cells (piMGLC)", "assay": "synaptosome phagocytic index relative to DMSO control (fraction of DMSO); higher = more phagocytosis", "details": "concentration: 10 uM (2 uM for compounds listed in Table S2); pretreatment time: 24 h; assay time: 3 h", "description": "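PBMC-derived induced microglia-like cells (piMGLCs) in 96-well plates were pretreated for 24 h with CNS-penetrant library compounds (MedChemExpress HY-L028), mostly at 10 uM; Table S2 lists 9 compounds at 2 uM. pHrodo-Red-labelled human iPSC-neuron synaptosomes (3 ug/well) were then added for 3 h, and cells were fixed and imaged by confocal microscopy. Phagocytic index (synaptosome area / cell count, CellProfiler) is a mean over 3 replicate wells on different plates, normalized to the DMSO control. Compounds leaving <10% of DMSO cell count were marked toxic and given no value.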", "values": [{"molecule": "C1=CC[C@@H](c2cccnc2)NC1", "note": "[Anatabine_(dicitrate)]", "synaptosome phagocytic index": 0.984}, {"molecule": "CC[C@@H](C(N)=O)N1CCCC1=O", "note": "[Levetiracetam]", "synaptosome phagocytic index": 0.711}, {"molecule": "Cc1sc2c(c1C)C(c1ccc(Cl)cc1)=N[C@@H](CC(=O)OC(C)(C)C)c1nnc(C)n1-2", "synaptosome phagocytic index": 0.3}, {"molecule": "Clc1ccc(N2CCN(Cc3c[nH]c4ncccc34)CC2)cc1", "synaptosome phagocytic index": 0.89}, {"molecule": "CCN(C)C(=O)Oc1cccc([C@H](C)N(C)C)c1", "note": "[Rivastigmine]", "synaptosome phagocytic index": 1.03}, {"molecule": "CN(C)c1cc2c(cc1Sc1nc3c(N)nccc3n1CCNCC(C)(C)C)OCO2", "note": "[Debio_0932]", "synaptosome phagocytic index": 0.767}, {"molecule": "CNCC/C=C/c1cccnc1", "note": "[Rivanicline_hemioxalate]", "synaptosome phagocytic index": 0.922}, {"molecule": "CCOC(=O)c1cncn1[C@H](C)c1ccccc1", "note": "[Etomidate_(hydrochloride)]", "synaptosome phagocytic index": 0.749}, {"molecule": "CN(C)C(=O)Oc1ccc[n+](C)c1", "note": "[Pyridostigmine_(bromide)]", "synaptosome phagocytic index": 0.814}, {"molecule": "CN1C[C@H](C(=O)N[C@]2(C)O[C@@]3(O)[C@@H]4CCCN4C(=O)[C@H](Cc4ccccc4)N3C2=O)C[C@@H]2c3cccc4[nH]cc(c34)C[C@H]21", "note": "[Dihydroergotamine_(mesylate)]", "synaptosome phagocytic index": 0.976}, {"molecule": "CC(C)(NC(=O)O[C@@H]1CN2CCC1CC2)c1csc(-c2ccc(F)cc2)n1", "note": "[Ibiglustat_(L-Malic_acid)]", "synaptosome phagocytic index": 1.05}, {"molecule": "CCN(CCCl)Cc1ccccc1Br", "note": "[DSP-4_(hydrochloride)]", "synaptosome phagocytic index": 1.15}, {"molecule": "COc1ccc(C(CN(C)C)C2(O)CCCCC2)cc1", "note": "(stereo unspecified) [Venlafaxine_(hydrochloride)]", "synaptosome phagocytic index": 1.02}, {"molecule": "CCN(C)C(=O)Oc1cccc([C@H](C)N(C)C)c1", "note": "[Rivastigmine_(tartrate)]", "synaptosome phagocytic index": 1.02}, {"molecule": "COc1ccc(OC)c(C(=O)N[C@@H]2CN3CCC2CC3)c1", "synaptosome phagocytic index": 0.646}, {"molecule": "Cc1cccc([C@H](C)c2c[nH]cn2)c1C", "note": "[Dexmedetomidine_(hydrochloride)]", "synaptosome phagocytic index": 0.931}, {"molecule": "FC(F)(F)c1ccc(N2CCNCC2)nc1Cl", "synaptosome phagocytic index": 1.17}, {"molecule": "CC(C)(NC(=O)O[C@@H]1CN2CCC1CC2)c1csc(-c2ccc(F)cc2)n1", "note": "[Ibiglustat]", "synaptosome phagocytic index": 1.26}, {"molecule": "COc1cccc(NCC(F)Cn2c3ccc(Br)cc3c3cc(Br)ccc32)c1", "note": "(stereo unspecified)", "synaptosome phagocytic index": 0.0819}, {"molecule": "C=C(C)[C@H]1CN[C@H](C(=O)O)[C@H]1CC(=O)O", "note": "[Kainic_acid]", "synaptosome phagocytic index": 0.701}, {"molecule": "O=S(=O)(CC1CS1)c1ccc(Oc2ccccc2)cc1", "note": "(stereo unspecified)", "synaptosome phagocytic index": 0.514}, {"molecule": "NCCc1c[nH]c2ccc(O)cc12", "note": "[Serotonin_hydrochloride]", "synaptosome phagocytic index": 0.812}, {"molecule": "Cn1c(CCCC(=O)O)nc2cc(N(CCCl)CCCl)ccc21", "note": "[Bendamustine_(hydrochloride)]", "synaptosome phagocytic index": 0.95}, {"molecule": "CCC(=O)O[C@H]1CC[C@H]2[C@@H]3CCC4=CC(=O)CC[C@]4(C)[C@H]3CC[C@]12C", "note": "[Testosterone_propionate]", "synaptosome phagocytic index": 0.807}, {"molecule": "O=C(NO)c1cnc(NC2(c3ccccc3)CCC(F)(F)CC2)nc1", "synaptosome phagocytic index": 0.867}, {"molecule": "C/C(=C\\c1csc(C)n1)[C@@H]1C[C@@H]2O[C@]2(C)CCC[C@H](C)[C@H](O)[C@@H](C)C(=O)C(C)(C)[C@@H](O)CC(=O)O1", "note": "[Epothilone_B]", "synaptosome phagocytic index": 0.842}, {"molecule": "NCC1(CC(=O)O)CCCCC1", "note": "[Gabapentin]", "synaptosome phagocytic index": 0.686}, {"molecule": "CN1CCc2ccccc2C1CNC(=O)c1ccc(Cl)c(Cl)c1", "note": "(stereo unspecified)", "synaptosome phagocytic index": 0.901}, {"molecule": "COc1ccc(C=C2CCCN=C2c2cccnc2)c(OC)c1", "note": "[GTS-21_(dihydrochloride)]", "synaptosome phagocytic index": 0.922}, {"molecule": "CNC(=O)ON(C(C)=O)C(=O)NC", "note": "[Caracemide]", "synaptosome phagocytic index": 0.78}, {"molecule": "Cn1cc(C2=C(c3cn(C4CCN(Cc5ccccn5)CC4)c4ccccc34)C(=O)NC2=O)c2ccccc21", "note": "[Enzastaurin]", "synaptosome phagocytic index": 0.997}, {"molecule": "NCC(CC(=O)O)c1ccc(Cl)cc1", "note": "(stereo unspecified) [Baclofen]", "synaptosome phagocytic index": 0.783}, {"molecule": "N[C@@H]1C[C@H]1c1ccccc1", "note": "[Tranylcypromine_(hemisulfate)]", "synaptosome phagocytic index": 0.949}, {"molecule": "COc1cc2c(cc1OC)C1CC(=O)C(CC(C)C)CN1CC2", "note": "(stereo unspecified) [Tetrabenazine]", "synaptosome phagocytic index": 0.906}, {"molecule": "CCOC(=O)c1cncn1[C@H](C)c1ccccc1", "note": "[Etomidate]", "synaptosome phagocytic index": 0.926}, {"molecule": "CN1Cc2cc(Cl)ccc2-n2c(nnc2[C@H]2CC[C@H](Oc3ccccn3)CC2)C1", "note": "[Balovaptan]", "synaptosome phagocytic index": 1.09}]}]}
